Each structure is given as a SMILES string. Calls of active or inactive are those of the source.

The values below come from PubChem BioAssay.

In assay [1] the test system is Plasmodium falciparum Sir2 (PF13_0152, Sir2A). As to the kind of experiment: Plasmodium falciparum Sir2A binding compounds – biochemical, small-molecule microarray, 635 nm fluorescence, primary screen (AID 1098).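 Further: score merges spot fluorescence intensity with its signal-to-noise ratio.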 The note with it: fluorescence 635 nm, higher = more signal.
Assay [2] in a line: probe aDKK1 binding to arrayed compounds – biochemical, biotinylated probe, 635/667 nm fluorescence, primary screen (AID 1099).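 Further: score merges 667nm spot fluorescence with signal to noise across triplicate slides.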 The note with it: small-molecule microarray, higher = more signal.
Assay [3] can be described thus: probe aCHRDL2 binding to arrayed compounds – biochemical, biotinylated probe, 635/667 nm fluorescence, primary screen (AID 1100). As to conditions: small-molecule microarray, higher = more signal.
Assay [4] in a line: change in splice reporter luminescence, either direction, cell-based, HEK293, spliceosome inhibition project, primary screen (AID 1101).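 Further: HEK293 cells carrying a splicing-competent luciferase reporter gene; test concentration not given here.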 The note with it: HEK293 splicing luciferase reporter, 24 h, higher = more signal, called active from +8 up or from −8 down. In general terms: In a reporter assay the amount or activity of a reporter protein is the signal.
For assay [5], the target named is Fibroblast growth factor 10 (Homo sapiens) (UniProt O15520). As to the kind of experiment: compounds binding fibroblast growth factor 10 – biochemical, small-molecule microarray, 635 nm fluorescence, primary screen (AID 1102). The note with it: FGF10 binding, fluorescence 635 nm, higher = more signal.
Assay [6] deals with glycogen synthase kinase-3 (GSK3A per assay name; protocol says GSK3B). As to the kind of experiment: compounds binding glycogen synthase kinase-3 – biochemical, small-molecule microarray, 635 nm fluorescence, GSK3A, primary screen (AID 1103). Further: the record names both GSK3A and GSK3B. The note with it: fluorescence 635 nm, higher = more signal.
For assay [7], the target named is Epidermal growth factor receptor (Homo sapiens) (UniProt P00533). As to the kind of experiment: compounds binding epidermal growth factor receptor – biochemical, small-molecule microarray, 635 nm fluorescence, primary screen (AID 1104).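 Further: score merges 667 nm emission intensity with spot signal to noise over triplicate slides.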 As to conditions: EGFR binding, higher = more signal.
Assay [8] addresses Follistatin-related protein 3 (Homo sapiens) (UniProt O95633). As to the kind of experiment: compounds binding follistatin-related protein 3 – biochemical, small-molecule microarray, 635 nm fluorescence, primary screen (AID 1105).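 Further: score merges emission near 667 nm and signal to noise per printed spot across three slides.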 As to conditions: FSTL3 binding, higher = more signal.
Assay [9] concerns the target Dickkopf-related protein 1 (Homo sapiens) (UniProt O94907). As to the kind of experiment: small molecules binding DKK1 protein – biochemical, small-molecule microarray, 635 nm fluorescence scan, primary screen (AID 1106).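 Further: score merges emission near 667 nm with signal to noise over three replicate slides.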 The note with it: higher = more signal.
The test system of assay [10] is Inhibin beta A chain (activin A). As to the kind of experiment: small molecules binding activin A – biochemical, small-molecule microarray, 635 nm fluorescence scan, primary screen (AID 1107).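 Further: mouse activin A protein probed at 4.33 µg/mL on printed slides; score merges bound-protein fluorescence near 667 nm with spot signal-to-noise.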 As to conditions: INHBA, higher = more signal.
In assay [11] the test system is Human papillomavirus type 1a protein E7 (residues 44-93). As to the kind of experiment: small molecules binding HPV E7 44-93 – biochemical, small-molecule microarray, residues 44-93, 635 nm fluorescence, primary screen (AID 1108).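 Further: E7 fragment applied at 1 µg/mL in TBST for 1 h at 4 C; score combines spot fluorescence with its signal to noise ratio.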 As to conditions: fluorescence 635 nm, higher = more signal.
The nature of assay [12]: hepatitis C replication reporter changes, two-sided – Huh7 cells, luciferase reporter, HCV replication inhibitor project, primary screen (AID 1109).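 Further: huh7 hepatoma cells harbouring a luciferase neomycin HCV replicon reporter; luciferase luminescence as measure of HCV replicon replication; test concentration not given here.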 As to conditions: Huh7 HCV replicon luciferase reporter, 48 h; higher = more signal.
The target in assay [13] is Left-right determination factor 2 (Homo sapiens) (UniProt O00292). As to the kind of experiment: small molecules binding LEFTY2 protein – biochemical, small-molecule microarray, 635 nm fluorescence scan, primary screen (AID 1110). The note with it: higher = more signal.
Assay [14] has as its target Calmodulin-1 (Homo sapiens) (UniProt P0DP23). As to the kind of experiment: small molecules binding calmodulin-1 with EGTA – biochemical, small-molecule microarray, Cy5-labelled CALM1, profiling panel (AID 1111).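 Further: labelled calmodulin applied in Tris saline Tween buffer holding calcium plus EGTA and DTT.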 As to conditions: Cy5-CALM1 binding fluorescence, higher = more signal.
The target is the same in assay [15]. As to the kind of experiment: small molecules binding Ca-loaded calmodulin-1 – biochemical, small-molecule microarray, Cy5-labelled CALM1, plus calcium, artefact control for SMM control-protein annotation, profiling panel (AID 1112).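 Further: score merges spot fluorescence with signal to noise from triplicate slides.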 As to conditions: Cy5-CALM1 binding fluorescence, higher = more signal.
A short description of assay [16]: probe aWnt5a binding to arrayed compounds – biochemical, biotinylated probe, 635/667 nm fluorescence, primary screen (AID 1113).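 Further: score merges 667 nm fluorescence intensity with signal-to-noise per printed feature.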 The note with it: small-molecule microarray, higher = more signal.
Assay [17] is described as follows: probe aShh binding to arrayed compounds – biochemical, biotinylated probe, 635/667 nm fluorescence, primary screen (AID 1114).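 Further: probe is biotin-labelled aShh protein from a stem cell growth factor screen; measures binding of labelled protein to compounds printed on the slide; score merges feature fluorescence at 667 nm with signal-to-noise.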 The note with it: small-molecule microarray, higher = more signal.
The nature of assay [18]: probe aNog binding to arrayed compounds – biochemical, biotinylated probe, 635/667 nm fluorescence, primary screen (AID 1115).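 Further: probe is biotinylated aNog protein used at 0.15 µg/mL for 1 h at 4 C; z-score combines 667 nm fluorescence of each spot with its signal to noise.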 The note with it: small-molecule microarray, higher = more signal.
The target of assay [19] is Torsin-1A-interacting protein 1 (Homo sapiens) (UniProt Q5JTV8). As to the kind of experiment: compound microarray binding of lysate hLAP1 – cell lysate, small-molecule microarray, COS7 lysate, 635/667 nm fluorescence, primary screen (AID 1116). The note with it: 635 nm fluorescence, higher = more signal.
Assay [20] has as its target Alpha-bungarotoxin (Bungarus multicinctus) (UniProt P60615). As to the kind of experiment: compounds binding labelled alpha-BTX control protein – biochemical, small-molecule microarray, Alexa647 label, 635/667 nm fluorescence, artefact control for SMM control protein annotation, profiling panel (AID 1117). As to conditions: alpha-BTX-A647 binding fluorescence, higher = more signal.

Sequence of Left-right determination factor 2 (Homo sapiens) (O00292 whole entry, looked up): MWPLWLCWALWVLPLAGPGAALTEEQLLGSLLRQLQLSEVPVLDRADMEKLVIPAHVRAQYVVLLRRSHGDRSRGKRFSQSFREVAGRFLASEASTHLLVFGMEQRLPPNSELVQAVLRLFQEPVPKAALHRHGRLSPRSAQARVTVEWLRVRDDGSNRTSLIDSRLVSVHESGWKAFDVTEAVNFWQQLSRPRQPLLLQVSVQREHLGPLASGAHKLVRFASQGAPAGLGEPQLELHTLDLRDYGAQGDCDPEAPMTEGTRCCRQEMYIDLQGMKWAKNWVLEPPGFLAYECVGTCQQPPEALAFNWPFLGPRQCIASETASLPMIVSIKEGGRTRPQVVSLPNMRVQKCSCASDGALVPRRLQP
Sequence of Alpha-bungarotoxin (Bungarus multicinctus) (P60615 whole entry, looked up): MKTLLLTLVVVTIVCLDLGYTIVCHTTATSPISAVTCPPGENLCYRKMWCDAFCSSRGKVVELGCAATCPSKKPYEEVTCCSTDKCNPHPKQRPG
Sequence of Torsin-1A-interacting protein 1 (Homo sapiens) (Q5JTV8 whole entry, looked up): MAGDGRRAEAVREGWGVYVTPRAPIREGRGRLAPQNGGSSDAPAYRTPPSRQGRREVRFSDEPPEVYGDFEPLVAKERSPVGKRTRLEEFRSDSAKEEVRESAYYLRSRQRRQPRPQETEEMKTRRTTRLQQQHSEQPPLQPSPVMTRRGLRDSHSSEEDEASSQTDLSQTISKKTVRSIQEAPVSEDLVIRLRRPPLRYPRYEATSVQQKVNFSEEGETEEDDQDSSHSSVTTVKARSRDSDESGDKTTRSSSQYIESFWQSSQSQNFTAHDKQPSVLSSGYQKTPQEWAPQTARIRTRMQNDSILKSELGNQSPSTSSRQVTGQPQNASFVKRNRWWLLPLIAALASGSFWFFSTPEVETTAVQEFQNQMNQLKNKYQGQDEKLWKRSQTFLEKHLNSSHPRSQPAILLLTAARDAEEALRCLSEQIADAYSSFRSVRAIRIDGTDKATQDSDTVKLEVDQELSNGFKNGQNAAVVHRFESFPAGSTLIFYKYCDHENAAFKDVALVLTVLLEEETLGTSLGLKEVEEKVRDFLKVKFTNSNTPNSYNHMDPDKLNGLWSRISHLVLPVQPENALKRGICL
Sequence of Dickkopf-related protein 1 (Homo sapiens) (O94907 whole entry, looked up): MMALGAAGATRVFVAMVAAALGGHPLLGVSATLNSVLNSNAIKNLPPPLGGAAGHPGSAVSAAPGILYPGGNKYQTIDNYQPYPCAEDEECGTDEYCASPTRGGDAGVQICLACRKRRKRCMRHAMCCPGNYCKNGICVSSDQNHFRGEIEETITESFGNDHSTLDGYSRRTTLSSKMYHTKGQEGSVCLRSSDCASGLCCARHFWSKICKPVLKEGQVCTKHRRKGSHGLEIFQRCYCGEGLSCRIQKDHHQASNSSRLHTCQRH
Sequence of Fibroblast growth factor 10 (Homo sapiens) (O15520 whole entry, looked up): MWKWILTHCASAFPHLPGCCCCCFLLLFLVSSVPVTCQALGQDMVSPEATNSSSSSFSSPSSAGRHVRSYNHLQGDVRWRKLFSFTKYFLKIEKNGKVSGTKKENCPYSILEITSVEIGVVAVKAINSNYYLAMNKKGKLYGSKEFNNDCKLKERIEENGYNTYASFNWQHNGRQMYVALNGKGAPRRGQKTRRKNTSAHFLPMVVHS
Sequence of Epidermal growth factor receptor (Homo sapiens) (P00533 whole entry, looked up): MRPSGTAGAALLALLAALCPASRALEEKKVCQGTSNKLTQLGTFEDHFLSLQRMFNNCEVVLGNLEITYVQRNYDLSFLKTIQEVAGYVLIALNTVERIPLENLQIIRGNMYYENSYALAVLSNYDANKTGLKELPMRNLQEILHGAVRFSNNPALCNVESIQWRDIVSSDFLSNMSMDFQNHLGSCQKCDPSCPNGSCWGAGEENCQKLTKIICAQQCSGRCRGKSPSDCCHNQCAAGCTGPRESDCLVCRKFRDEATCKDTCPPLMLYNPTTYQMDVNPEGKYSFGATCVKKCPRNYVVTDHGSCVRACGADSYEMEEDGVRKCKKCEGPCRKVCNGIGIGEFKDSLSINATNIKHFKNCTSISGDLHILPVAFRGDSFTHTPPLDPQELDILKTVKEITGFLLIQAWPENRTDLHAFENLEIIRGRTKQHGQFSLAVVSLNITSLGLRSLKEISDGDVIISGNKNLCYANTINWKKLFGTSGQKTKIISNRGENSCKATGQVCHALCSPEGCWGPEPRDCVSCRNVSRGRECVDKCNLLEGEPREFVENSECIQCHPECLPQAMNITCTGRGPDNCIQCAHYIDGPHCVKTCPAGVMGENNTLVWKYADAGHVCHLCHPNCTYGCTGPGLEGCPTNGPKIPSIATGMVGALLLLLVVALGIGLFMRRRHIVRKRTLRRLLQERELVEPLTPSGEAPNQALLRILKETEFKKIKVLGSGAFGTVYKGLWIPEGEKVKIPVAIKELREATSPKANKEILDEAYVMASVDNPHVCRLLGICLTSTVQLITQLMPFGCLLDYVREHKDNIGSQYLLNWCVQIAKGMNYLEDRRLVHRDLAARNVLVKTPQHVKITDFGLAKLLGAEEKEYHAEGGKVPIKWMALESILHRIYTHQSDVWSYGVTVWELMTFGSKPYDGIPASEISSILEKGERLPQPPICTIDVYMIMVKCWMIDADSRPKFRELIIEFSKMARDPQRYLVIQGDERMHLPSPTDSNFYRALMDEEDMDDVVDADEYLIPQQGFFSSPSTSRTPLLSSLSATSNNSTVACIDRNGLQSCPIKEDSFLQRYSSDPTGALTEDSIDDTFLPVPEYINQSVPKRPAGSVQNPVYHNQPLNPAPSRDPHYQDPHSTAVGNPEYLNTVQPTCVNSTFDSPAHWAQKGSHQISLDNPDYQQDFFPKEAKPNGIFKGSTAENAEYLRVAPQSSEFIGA
Sequence of Follistatin-related protein 3 (Homo sapiens) (O95633 whole entry, looked up): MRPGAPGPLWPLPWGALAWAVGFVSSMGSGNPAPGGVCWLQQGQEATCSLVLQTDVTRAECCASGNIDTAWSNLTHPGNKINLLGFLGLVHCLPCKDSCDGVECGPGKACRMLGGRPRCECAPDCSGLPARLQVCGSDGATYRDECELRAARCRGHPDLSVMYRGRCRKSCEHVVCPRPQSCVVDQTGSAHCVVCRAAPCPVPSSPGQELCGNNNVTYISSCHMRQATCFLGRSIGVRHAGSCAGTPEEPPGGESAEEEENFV

On to `O=C1[C@H]2[C@H]3[C@H](O)[C@H](O)CC(=NOCc4ccccc4)[C@H]3CC[C@H]2C(=O)N1c1ccc(F)cc1F`, for which the composite z-score in assay [1] was -0.183; in [2] it was -0.268; in [3], -0.675; in [5] it was 0.266; in assay [6], 0.167; in assay [7] it was 0.534. In addition, the composite z-score in assay [8] was -0.0913; in assay [9], 0.0949; in assay [10], -0.364; in [11], -0.642; in assay [13] it was 0.349; in assay [14], -0.251. Further, the composite z-score in [15] is -0.349; in [16], -0.123; in assay [17], -0.339; in [18], -0.47; in [19], -0.273; in assay [20], -0.0546. Also, the values for the z-score in assay [4] and in [12] were -0.772 (inactive) and 0.473, respectively.

Turning to `C=CC[C@@H]1C=C[C@H](ON=C[C@@H](OC)[C@H](C)C=CCC(=O)OC)[C@@H](CO)O1`, the composite z-score in assay [1] is -0.433; in assay [2] it was -0.0759; in [3] it was -0.615; in assay [5] it was 0.423; in assay [6], 0.306; in assay [7], -0.0453. The composite z-score in [8] was 0.343; in [9] it was 0.17; in assay [10] it was 0.496; in [11], 0.241; in assay [13] it was 0.283; in assay [14] it was -0.67. Besides, the composite z-score is -1.65 in assay [15]; -0.0222 in [16]; -0.0035 in assay [17]; -0.526 in assay [18]; 0.848 in [19]; -0.741 in assay [20]. For the same molecule, the figures for the z-score in assay [4] and in assay [12] were 0.653 (inactive) and -0.581, respectively.

Consider `COC(=O)[C@@H]1CC[C@H](C)[C@@H](c2ccc(C)cc2)N1C(=O)c1ccc(C=NOC[C@@H](O)COCc2ccco2)cc1`, for which the composite z-score in assay [1] was -0.525; in [2] it was -0.456; in assay [3], 0.675; in assay [5] it was -1.43; in assay [6], -1.79; in assay [7] it was -1.3. The composite z-score in [8] was -2.16; in assay [9] it was -0.5; in [10], 1.87; in assay [11] it was -1.6; in assay [13], 0.283; in [14], -1.22. The composite z-score in assay [15] is -1.22; in [16] it was -0.21; in assay [17], -0.2; in assay [18], -0.788; in [19], -1.63; in assay [20] it was -1.25. In addition, the z-score in assay [4] is -0.0402 (inactive); in [12], -2.42.

Turning to `C=CC[C@@H]1C=C[C@H](ON=C2c3cc(OC)ccc3O[C@H](c3cccc(OC)c3)[C@H]2O)[C@@H](CO)O1`, the composite z-score in assay [1] was 0.0678; in assay [2] it was -0.403; in [3], -0.626; in assay [5], 0.0385; in assay [6], -0.325; in [7], 0.379. Moreover, the composite z-score is 0.0069 in [8]; 0.26 in assay [9]; -0.0002 in [10]; -0.208 in assay [11]; 0.194 in assay [13]; -0.569 in [14]. For the same molecule, the composite z-score was -0.319 in assay [15]; -0.175 in assay [16]; -0.288 in assay [17]; 0.151 in assay [18]; -0.103 in assay [19]; 1.42 in assay [20]. The results for the z-score in assay [4] and in [12] were -0.766 (inactive) and -0.892, respectively.

`N#Cc1ccc(NN2C(C(O)c3cccc4ccccc34)C=CC3C(=O)N(c4ccccc4)C(=O)C32)cc1` (stereo not given): the composite z-score in assay [1] was 0.582; in [2] it was 0.687; in assay [3], 1.14; in assay [5] it was 0.899; in assay [6], 0.676; in assay [7], 0.316. Also, the composite z-score in [8] was 0.898; in assay [9], -0.203; in assay [10], 0.478; in assay [11], 1.48; in assay [13], 0.221; in assay [14] it was 1.74. The composite z-score in assay [15] was found to be 0.164; in assay [16], 0.139; in [17] it was 0.23; in assay [18], 0.837; in [19], 0.365; in [20] it was 1.09. The z-score was 1.27 (inactive) in assay [4] and 0.148 in [12].

For the molecule `COC(=O)[C@H](C)NC(=O)CCC1CC(OC(=O)NCCc2ccc(F)cc2)CC2(CCCC(COC(=O)NCC(c3ccccc3)c3ccccc3)O2)O1` (stereo not given in full), the composite z-score was 0.713 in assay [1]; -0.389 in assay [2]; -0.498 in assay [3]; 0.377 in assay [5]; 0.756 in [6]; 0.384 in assay [7]. The composite z-score in assay [8] is 0.691; in assay [9] it was 0.457; in assay [10] it was -0.0097; in [11] it was 1.39; in assay [13] it was 0.386; in [14], 0.084. Further, the composite z-score is -0.443 in assay [15]; -0.124 in [16]; 0.0062 in assay [17]; -0.152 in assay [18]; 0.516 in assay [19]; 0.853 in assay [20]. The z-score is -0.527 (inactive) in [4] and -0.375 in assay [12].
